Columns and labels:
[1] = system: FLT3-autoinhibited
[2] = system: FLT3
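Note: kd values determined as follow-up on hits from a single-replicate KINOMEscan panel screen.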

Row | SMILES | Kd [1] [nM] | Kd [2] [nM]
1 | Cn1cnc2c(N)ncnc21 [SKF-97623] | > 10000 | –
2 | CS(=O)(=O)Cc1ccc(Nc2nccc(-c3c(-c4cccc(NC(=O)C5CCCCC5)c4)nn4ncccc34)n2)cc1 [GSK350559] | – | 74
3 | O=C(Nc1n[nH]c2nc(-c3cccs3)c(Br)cc12)C1CC1 [SB-735297] | – | 150

From paper PMC5540273 (PLoS ONE, 2017)
